Consider seven compounds from PubChem BioAssay (Tox21).

Assay [1] is described as follows: qHTS assay to identify aromatase inhibitors - cell viability counter screen (AID 743084).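 Also: cells stimulated with testosterone during compound exposure; nearly all actives have a fitted effect of over 55% in size.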 Particulars: MCF-7 aro ERE viability, CellTiter-Fluor, 24 h; series mostly up to 70.3 µM.
Assay [2] addresses Aryl hydrocarbon receptor (Homo sapiens) (UniProt P35869). Description: qHTS assay to identify small molecule that activate the aryl hydrocarbon receptor (AhR) signaling pathway (AID 743085). Also: nearly all actives have a fitted effect of over 15% in size. Also: potency is read from the fitted curve at half-maximal effect.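 As to activation: HG2L7.5c1 human HepG2 liver cells with stably integrated DRE-driven firefly reporter.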 Conditions: HepG2 AhR-luc (HG2L7.5c1), luciferase, 24 h; series mostly up to 70.3 µM. An outline of the steps:
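Stably transfected human liver carcinoma cells (HG2L7.5c1; 20 DRE-firefly luciferase) were incubated 5 h, dosed, and kept 24 h at 37C. Agonism was scored from increased luciferase luminescence.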
In general terms: qHTS replaces the single test concentration by a dilution series.

Assay [3] is described as follows: qHTS assay to identify small molecule that activate the aryl hydrocarbon receptor (AhR) signaling pathway - cell viability counter screen (AID 743086).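 Also: HepG2 liver cells carrying the AhR DRE luciferase reporter; nearly all actives have a fitted effect of over 45% in size.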 Particulars: HepG2-AhR-luc viability, CellTiter-Fluor, 24 h; series mostly up to 70.3 µM. An outline of the steps: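 HepG2-AhR-luc (HG2L7.5c1) cells, 4000/well, were preincubated 5 h at 37C, exposed to compound in qHTS format for 24 hr at 37C, then given CellTiter-Fluor for 30 min; viability was read as fluorescence in the reporter wells.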

In assay [4] the target is Peroxisome proliferator-activated receptor gamma (Homo sapiens) (UniProt P37231). Briefly: qHTS assay to identify small molecule agonists of the peroxisome proliferator-activated receptor gamma (PPARg) signaling pathway (AID 743094; active = well fitted activation curve with a large enough effect in the signal ratio in the repeat runs, not every such curve was filed as active; the % refers to the signal ratio). Conditions: HEK293H PPARg-UAS-bla, beta-lactamase FRET ratio, 17 h; series mostly up to 57 µM. An outline of the steps: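 Reporter activation was scored by fluorescence of cleaved LiveBLAzer B/G substrate (1 h, room temperature) in PPARg-bla HEK293H cells previously treated 17 h at 37C with DMSO-dissolved compounds.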

SMILES strings stand for the structures. Results filed as inconclusive are left out. The source made the active and inactive calls. Unless noted, calls follow the shape of the dose curve; as a rule, active = well fitted curve in the direction sought with a large enough effect in the repeat runs; inconclusive = weak or mixed curves; inactive = no such curve, though single readings can be large; an effect the other way counts as inactive or inconclusive. Positions of bridges follow the written chain, without caps; N, C: chain ends. Non-standard residues stand in square brackets, D forms with d. Residues, ends and D or L forms follow the SMILES beside them. *: point of attachment. X1 = CC[C@@H](C)[C@@H](N)C1=N[C@H](C(=O)*)CS1; d(aIle) = CC[C@H](C)[C@@H](N)C(=O)O; dOrn = NCCC[C@@H](N)C(=O)O

Sequence of Peroxisome proliferator-activated receptor gamma (Homo sapiens) (P37231 whole entry, looked up): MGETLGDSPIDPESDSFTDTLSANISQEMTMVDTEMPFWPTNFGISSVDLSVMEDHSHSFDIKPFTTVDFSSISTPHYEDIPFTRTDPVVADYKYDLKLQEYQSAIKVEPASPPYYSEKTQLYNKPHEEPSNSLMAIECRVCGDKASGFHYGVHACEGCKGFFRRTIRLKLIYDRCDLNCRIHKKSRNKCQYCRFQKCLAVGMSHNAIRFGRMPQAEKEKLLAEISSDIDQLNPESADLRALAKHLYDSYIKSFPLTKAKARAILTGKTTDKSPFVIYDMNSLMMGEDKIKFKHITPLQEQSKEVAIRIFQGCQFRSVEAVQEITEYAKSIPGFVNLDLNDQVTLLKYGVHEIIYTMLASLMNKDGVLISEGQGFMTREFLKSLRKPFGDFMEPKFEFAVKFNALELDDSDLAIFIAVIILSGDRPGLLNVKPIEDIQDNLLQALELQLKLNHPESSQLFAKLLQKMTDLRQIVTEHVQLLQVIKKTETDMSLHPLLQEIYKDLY
Sequence of Aryl hydrocarbon receptor (Homo sapiens) (P35869 whole entry, looked up): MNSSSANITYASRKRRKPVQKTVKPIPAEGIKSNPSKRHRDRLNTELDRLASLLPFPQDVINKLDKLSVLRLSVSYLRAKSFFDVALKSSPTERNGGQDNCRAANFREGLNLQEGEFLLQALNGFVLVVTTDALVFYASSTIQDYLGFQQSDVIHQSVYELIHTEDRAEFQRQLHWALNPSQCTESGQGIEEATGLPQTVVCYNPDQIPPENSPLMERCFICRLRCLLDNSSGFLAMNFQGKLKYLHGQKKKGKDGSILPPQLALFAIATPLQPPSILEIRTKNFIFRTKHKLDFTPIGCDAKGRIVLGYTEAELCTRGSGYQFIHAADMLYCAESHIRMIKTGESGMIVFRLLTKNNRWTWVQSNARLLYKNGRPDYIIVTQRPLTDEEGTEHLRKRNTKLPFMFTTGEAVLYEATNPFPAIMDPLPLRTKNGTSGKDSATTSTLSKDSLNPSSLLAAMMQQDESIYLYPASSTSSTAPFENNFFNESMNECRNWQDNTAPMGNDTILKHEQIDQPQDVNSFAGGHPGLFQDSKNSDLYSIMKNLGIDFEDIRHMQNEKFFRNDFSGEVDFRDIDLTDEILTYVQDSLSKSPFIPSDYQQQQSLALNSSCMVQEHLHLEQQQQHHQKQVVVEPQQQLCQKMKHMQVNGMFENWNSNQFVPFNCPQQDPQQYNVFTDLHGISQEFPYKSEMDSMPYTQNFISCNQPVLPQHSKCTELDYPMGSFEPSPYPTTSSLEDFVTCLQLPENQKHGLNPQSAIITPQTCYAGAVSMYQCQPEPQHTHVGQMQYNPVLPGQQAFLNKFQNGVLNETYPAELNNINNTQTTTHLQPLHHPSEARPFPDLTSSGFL

On to `CC(CNC(=O)c1cccnc1)NC(=O)c1cccnc1` (stereo not drawn), for which the Potency result in assay [1], in assay [2], in assay [3] and in assay [4] was “inactive” throughout.

Consider `O=C(O)/C=C/C(=O)Nc1ccc(S(=O)(=O)Nc2nccs2)cc1`, for which the Potency entry in assay [1], in assay [2], in assay [3] and in assay [4] was “inactive” in each case.

As to `COc1ccc(/C=C/C(=O)Nc2ccccc2C(=O)O)cc1OC`, the Potency result in assay [1], in assay [3] and in assay [4] was “inactive” in each case. Moreover, the Potency in assay [2] is 3.35 µM (active).

Consider `O=S(=O)(O)CC(S)CS` (stereo not drawn), for which the Potency entry in assay [1], in assay [2], in assay [3] and in assay [4] was “inactive” in each case.

As to `CC[C@H]1OC(=O)C[C@@H](O)[C@H](C)[C@@H](O[C@@H]2O[C@H](C)[C@@H](O[C@H]3C[C@@](C)(O)[C@@H](O)[C@H](C)O3)[C@H](N(C)C)[C@H]2O)[C@@H](CC=O)C[C@@H](C)C(=O)/C=C/C(C)=C/[C@@H]1CO[C@@H]1O[C@H](C)[C@@H](O)[C@@H](OC)[C@H]1OC`, the Potency entry in assay [1], in assay [2], in assay [3] and in assay [4] was “inactive” throughout.

`CC(=O)NC[C@H]1CN(c2ccc(N3CCOCC3)c(F)c2)C(=O)O1`: the Potency entry in assay [1], in assay [2], in assay [3] and in assay [4] was “inactive” each time.

Consider `CC[C@@H](C)[C@@H](N)C1=N[C@H](C(=O)N[C@@H](CC(C)C)C(=O)N[C@@H](CCC(=O)O)C(=O)N[C@@H](C(=O)N[C@@H]2CCCCNC(=O)[C@@H](CC(N)=O)NC(=O)[C@@H](CC(=O)O)NC(=O)[C@@H](Cc3cnc[nH]3)NC(=O)[C@@H](Cc3ccccc3)NC(=O)[C@@H]([C@H](C)CC)NC(=O)[C@@H](CCCN)NC2=O)[C@@H](C)CC)CS1` (X1-LE[d(aIle)][dK][dOrn][dI][dF][dH][dD][dN]; lactam 4-C), for which the Potency result in assay [1], in assay [2], in assay [3] and in assay [4] was “inactive” each time.
